The list is not random: actives were taken first. Their share in the collection is about 9.2%.
ELG1 DNA repair: blocks ELG1-dependent DNA repair in HEK293T cells; HEK293T ELG1-luciferase reporter, luminescence, 16 h; DNA damage induced by 5-fluorouridine; Potency, µM (doses to about 46.1 µM), inactives show at the highest dose activity change, negative = inhibition, usual class: inhibitors; 330,000 compounds, 2.3% hits; note: % is set by controls: 0 for no effect and ±100 for the full control effect; nearly all actives have a fitted effect of over 55% in size
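Cells (2,000 per well) received 5-fluorouridine plus test compound or DMSO and were incubated 16 hr at 37 °C, 5% CO2. Luciferase activity was read by luminescence 30 min after ONE-Glo addition; signal suppression marked inhibition of damage-induced ELG1 function.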
ELG1 genotoxic: induces genotoxicity in HEK293T cells with luciferase-tagged ELG1. Potency, µM (doses to about 46 µM), for the others: at the top dose activity change, positive = activation, hits mostly activators. HEK293T ELG1-luciferase reporter, luminescence, 16 h. 330,000 compounds, 1.3% hits. AID 504466; note: % of control where 0% means no effect; nearly all actives have a fitted effect of over 60% in size
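DMSO vehicle served as control against compound-treated ELG1-luciferase HEK293T cells; exposure lasted 16 hr at 37 °C and 5% CO2, followed by ONE-Glo luminescence detection after 30 min.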
NPC1 prom act: activators of NPC1 promoter | Huh7 NPC1 promoter luciferase reporter, 24 h | Potency, µM (titrated, usually from 9.22 µM), for inactives: at the highest dose activation, hits mostly activators | 320,000 compounds, 2.4% hits | AID 485313; note: % of control where 0% means no effect; nearly all actives have a fitted effect of over 60% in size
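Readout is luciferase luminescence, reflecting NPC1 promoter activation in stably transfected Huh7 cells after 24 h compound exposure at 37 °C in reduced-serum medium with 10% FBS.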
SMN2 splice enh: SMN2 splice variant enhancement; HEK293 SMN2-luciferase splicing reporter, luminescence, 30-36 h; Potency, µM (top dose mostly 46.1 µM), inactives show top-dose activity change, positive = activation, actives largely listed as activators; 210,000 compounds, 2.8% hits; note: % of control where 0% means no effect; nearly all actives have a fitted effect of over 55% in size
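qHTS luciferase splicing reporter: luminescence rises when SMN2 exon 7 is included in transfected HEK293 cells. Compound exposure lasted 30-36 h at 37C, with 4.5 mM final sodium butyrate as control, followed by a ONE-Glo read.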
FLuc modulator: firefly luciferase modulation, counter-screen for miR-21 project; P08659; purified FLuc, Km substrates, luminescence inhibition; Potency, µM (highest dose often 57.5 µM), for inactives: at the top dose activity change, negative = inhibition, actives largely listed as inhibitors; 360,000 compounds, 6.9% hits;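 note: plate controls were vehicle for no effect and reference inhibitor for full effect; nearly all actives have a fitted effect of over 55% in size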
Target sequence (P08659 whole entry, looked up): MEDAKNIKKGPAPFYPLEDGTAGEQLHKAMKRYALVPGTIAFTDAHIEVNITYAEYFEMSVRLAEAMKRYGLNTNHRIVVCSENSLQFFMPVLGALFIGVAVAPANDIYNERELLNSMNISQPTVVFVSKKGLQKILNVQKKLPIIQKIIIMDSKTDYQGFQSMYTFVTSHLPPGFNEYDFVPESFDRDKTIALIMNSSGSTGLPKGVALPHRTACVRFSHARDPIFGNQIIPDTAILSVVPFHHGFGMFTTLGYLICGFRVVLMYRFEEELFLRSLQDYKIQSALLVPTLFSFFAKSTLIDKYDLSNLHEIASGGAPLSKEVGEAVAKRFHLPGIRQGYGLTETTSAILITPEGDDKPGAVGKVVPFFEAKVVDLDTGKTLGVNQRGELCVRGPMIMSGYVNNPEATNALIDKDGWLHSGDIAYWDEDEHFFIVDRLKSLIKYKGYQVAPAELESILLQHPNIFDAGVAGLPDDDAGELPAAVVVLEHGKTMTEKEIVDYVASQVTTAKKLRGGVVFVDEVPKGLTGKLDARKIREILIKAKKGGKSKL
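Biochemical qHTS of compounds, final roughly 60 µM downward over six points, against 10 nM purified firefly luciferase using Km concentrations of substrates (10 uM D-luciferin, 10 uM ATP) in Tris acetate pH 7.5 buffer; luminescence output.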
Rab9 prom act: activates the Rab9 promoter; Huh7 Rab9 promoter-luciferase reporter, luminescence, 24 h; Potency, µM (doses to about 9.22 µM), for the others: at the highest dose activation, negative = inhibition, most hits filed as activators; 320,000 compounds, 2.8% hits; AID 485297; note: % of control where 0% means no effect; nearly all actives have a fitted effect of over 60% in size
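Promoter activation is measured as luciferase luminescence in Huh7 cells stably transfected with a Rab9 promoter–luciferase construct, following 24 h compound exposure at 37 °C and 10 min reagent incubation at ambient temperature.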
Numbers without * were called inactive; ? = inconclusive; · = no result shown. Calls come from the whole dose curve; as a rule, active = well fitted curve in the direction sought with a large enough effect; inconclusive = small, poorly fitted or top-dose-only effect, or another doubt; inactive = no such curve, though single readings can be large; an effect the other way counts as inactive or inconclusive. Potency is the fitted concentration of half-maximal effect.

SMILES	ELG1 DNA repair	ELG1 genotoxic	NPC1 prom act	SMN2 splice enh	FLuc modulator	Rab9 prom act
O=S(=O)(c1ccccc1)N1CCC(n2cnc3ccccc32)CC1	?	-11.9%	-0.6%	·	1.2%	-1.0%
COc1ccc(S(=O)(=O)NCc2ccc(C(=O)NCc3ccccc3)cc2)cc1	·	·	·	-11.6%	-2.7%	·
CC(=O)Nc1ccc(/C=C/c2ccc3cccc([N+](=O)[O-])c3n2)cc1	-9.9%	-2.6%	16.6%	·	?	-1.0%
Nc1ccccc1C(=O)/C=C/c1ccc2c(c1)OCO2	?	?	3.16µM*	?	3.38µM*	3.16µM*
O=C(O)c1nn(-c2ccccc2)nc1-c1nn(-c2ccccc2)nc1C(=O)O	9.8%	-1.1%	-2.1%	0.4%	21.3µM*	0.3%
O=C(COc1ccccc1C(=O)c1cnn(-c2ccccc2)c1)Nc1ccccc1	?	5.1%	26.4%	25.1µM*	1.51µM*	?
Cc1cccc(C(=O)N2CCN(c3ncnc4c3cnn4-c3ccccc3)CC2)c1	14.6µM*	-14.4%	4.9%	-78.7%	-0.6%	0.2%
C=CCc1ccc(OCC(O)CO)c(OC)c1 (stereo not given)	?	7.5%	13.4%	-22.9%	-10.9%	4.6%
CCN(CC)c1ccc(N=Cc2ccccc2[N+](=O)[O-])cc1	-3.0%	-7.3%	-0.8%	-22.4%	3.79µM*	2.6%
COC(=O)c1ccc(/C=C(\C#N)c2nc3ccccc3s2)cc1	?	6.9%	5.6%	-1.7%	?	5.9%
CC(=O)NC(=S)Nc1cccc(S(=O)(=O)NC2=NCCC2)c1	-1.6%	-0.7%	0.4%	5.9%	5.0%	-11.4%
COC(=O)Nc1ccc(SCC(=O)c2ccc(Cl)cc2)cc1	7.4%	0.6%	-0.3%	-1.9%	-1.2%	-4.4%
COc1ccccc1OCCNC(=O)c1ccc2c(c1)CCC2	?	13µM*	?	·	15.1µM*	?
COc1ccc(-c2c3c(=O)n(C)c(=O)n(C)c3cn2-c2cccc(N)c2)cc1	·	·	·	10.8%	-17.3%	·
CCN(CC1CCCO1)C(=O)c1cc(COc2cc(C)c(Cl)c(C)c2)on1 (stereo not given)	?	?	3.16µM*	·	13.5µM*	2.24µM*
CCC(=O)c1ccc(Oc2nc3c(c(=O)n(C)c(=O)n3C)n2CC)cc1	14.6µM*	-10.1%	-1.7%	·	5.1%	-3.2%
COc1ccc(-n2c(SCC(=O)NCc3ccccc3)nc3c([nH]c4ccccc43)c2=O)cc1	·	·	·	·	-1.2%	·
COc1nc(Nc2cccc([N+](=O)[O-])c2)nc(OC)n1	?	2.5%	-0.3%	-5.9%	-0.7%	-3.3%
CCOC(=O)c1ccc(-n2c(-c3ccc(C)cc3)c(C)n3c4c(=O)n(C)c(=O)n(C)c4nc23)cc1	·	·	·	-5.2%	5.4%	·
Clc1ccc2scc(CN3CCCCC3)c2c1	-0.6%	-1.3%	-1.3%	-3.3%	4.4%	-3.7%
CCN1CCN(c2ccc(S(=O)(=O)N3CCCCC3)cc2NC(=O)COc2ccc(Cl)c(C)c2)CC1	23.1µM*	-19.4%	0.3%	·	-1.1%	1.4%
O=C(c1cc(Sc2cccc(Cl)c2)nc2ccccc12)N1CCN(c2ccccn2)CC1	20.6µM*	-16.9%	-1.3%	-65.8%	-13.4%	-2.4%
CCOC(=O)c1nn(-c2ccc([N+](=O)[O-])cc2)cc1O	?	8.5%	-1.7%	·	?	-4.8%
Cc1c(C(=O)O)cccc1-c1ccc(/C=C2\SC(=O)NC2=O)o1	-4.9%	-3.5%	15.2%	·	5.36µM*	19.2%
O=C1NC(=S)S/C1=C/c1ccc(OC(=O)c2ccco2)cc1	?	1.0%	18.7%	·	7.57µM*	?
CCOC(=O)c1ccc(N)cc1	?	?	1.1%	13.1%	2.8%	0.9%
CN(C)CCN(C(=O)c1ccc2c(c1)CCCC2)c1nc2c(F)cccc2s1	?	?	2.1%	·	10.7µM*	6.1%
COc1ccc(-c2nn(-c3ccccc3)cc2C#N)cc1	?	?	?	-1.7%	5.36µM*	3.55µM*
Cc1ccccc1CC(=O)Nc1ccc2c(c1)CCC2	?	9.2%	-0.6%	·	?	2.7%

Screens deposited in PubChem BioAssay by National Center for Advancing Translational Sciences (NCATS).
